Holding throughout (test): NCI-60 one-dose screen, 48 h (100 = growth as untreated, 0 = no growth, -100 = all killed)
One assay has as its system DU-145 prostate. Conditions: 10 µM unless noted.
In the next assay the test system is K-562 leukemia. Conditions: 10 µM unless noted.
A further assay concerns MALME-3M melanoma. Conditions: 10 µM unless noted.
The subject of another assay is MDA-MB-231 breast. Conditions: 10 µM unless noted.
A further assay deals with RXF 393 renal. The following applies: 10 µM unless noted.
The subject of the next assay is SF-268 CNS. Conditions: 10 µM unless noted.
In another assay the test system is SF-295 CNS. The following applies: 10 µM unless noted.
The next assay has as its system SF-539 CNS. The following applies: 10 µM unless noted.
The subject of a further assay is UACC-257 melanoma. Conditions: 10 µM unless noted.
A further assay deals with M14 melanoma. The following applies: 10 µM unless noted.
The next assay concerns HCT-15 colon. Conditions: 10 µM unless noted.
The subject of another assay is HT29 colon. The following applies: 10 µM unless noted.
The next assay has as its system SNB-19 CNS. Conditions: 10 µM unless noted.
The subject of the next assay is U251 CNS. The following applies: 10 µM unless noted.
The next assay deals with PC-3 prostate. Conditions: 10 µM unless noted.
A further assay concerns SK-MEL-5 melanoma. Conditions: 10 µM unless noted.
The subject of a further assay is UACC-62 melanoma. The following applies: 10 µM unless noted.
A further assay deals with LOX IMVI melanoma. The following applies: 10 µM.
The next assay has as its system SK-MEL-28 melanoma. The following applies: 10 µM unless noted.

This is part of a sample that, as a whole, favours compounds with a hit. Of some 83,000 tested, about 20% had one in any assay.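 How to read the values: 0–100, growth inhibition (40 = 60% inhibited); 0, no net growth; -100 to 0, cell death (-40 = 40% of starting cells died; -100 = all dead).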 Unmarked numbers belong to inactive results. Calls of active or inactive are those of the source. Rule for the calls: active = growth percent below 10; inactive = the rest.

For the compound `COc1c(F)ccc(C(=O)Nc2ccc3nc(NC(=O)C4CCCN(S(=O)(=O)c5cccc(Cl)c5)C4)sc3c2)c1F` (configuration not stated), the growth in the assay with DU-145 prostate is 90.5%; in the assay with K-562 leukemia, 53.8%; in the assay on MALME-3M melanoma, 97.6%; in the assay on MDA-MB-231 breast it was 87.9%; with RXF 393 renal, -6.85% (active); with SF-268 CNS, 86.9%. The growth was 78.7% in the assay on SF-295 CNS; 70.7% in the assay with SF-539 CNS; 84.7% with UACC-257 melanoma; 84.7% with M14 melanoma; 68.9% with HCT-15 colon; 82.2% in the assay on HT29 colon. Besides, the growth was 80.4% with SNB-19 CNS; 71.5% in the assay on U251 CNS; 57.7% in the assay on PC-3 prostate; 79.6% in the assay with SK-MEL-5 melanoma; 78.6% in the assay with UACC-62 melanoma; 79.6% in the assay with LOX IMVI melanoma. Moreover, the growth in the assay on SK-MEL-28 melanoma was 92.1%.

With `CC1(c2cc3cc(Br)ccc3oc2=O)NC(=O)c2c(/C=C/C(=O)OC3CC4CCC3(C)C4(C)C)cccc2N1` (configuration not stated), the growth in the assay on DU-145 prostate was 84.3%; in the assay on K-562 leukemia, 28.4%; with MALME-3M melanoma, 102%; with MDA-MB-231 breast, 98.2%; in the assay with RXF 393 renal, 75.2%; with SF-268 CNS, 82.8%. For the same compound, the growth with SF-295 CNS was 64%; in the assay with SF-539 CNS, 96.8%; with UACC-257 melanoma, 77%; with M14 melanoma, 86%; in the assay on HCT-15 colon it was 82.9%; with HT29 colon it was 88.7%. Moreover, the growth is 72% in the assay on SNB-19 CNS; 69.8% in the assay on U251 CNS; 36.5% in the assay with PC-3 prostate; 74.5% in the assay on SK-MEL-5 melanoma; 79.8% with UACC-62 melanoma; 84.5% in the assay with LOX IMVI melanoma. Also, in the assay on SK-MEL-28 melanoma, the growth is 86.5%.

For `CC(=O)/C=C/c1cccc2c1C(=O)NC(C)(c1cc3cc(Br)ccc3oc1=O)N2` (configuration not stated), the growth with DU-145 prostate is 19.1%; in the assay with K-562 leukemia, 0.91% (active); in the assay on MALME-3M melanoma, 31.3%; with MDA-MB-231 breast it was 18%; with RXF 393 renal, -12.9% (active); with SF-268 CNS, 56.1%. The growth with SF-295 CNS is 39%; in the assay with SF-539 CNS it was 19.2%; in the assay with UACC-257 melanoma, 27.2%; in the assay with M14 melanoma, 31.4%; with HCT-15 colon it was 14.6%; in the assay on HT29 colon, 27.6%. For the same compound, the growth in the assay with SNB-19 CNS is 51.8%; with U251 CNS, 18.6%; in the assay on PC-3 prostate, 21.6%; in the assay with SK-MEL-5 melanoma it was 13.1%; with UACC-62 melanoma it was 13%; with LOX IMVI melanoma it was 14.8%. For the same compound, the growth in the assay on SK-MEL-28 melanoma is 58.8%.

As to `COc1c(F)ccc(C(=O)Nc2ccc3nc(NC(=O)C4CCCN(S(=O)(=O)c5ccc(Cl)cc5)C4)sc3c2)c1F` (configuration not stated), the growth is 93.4% in the assay with DU-145 prostate; 59.2% with K-562 leukemia; 90.5% in the assay with MALME-3M melanoma; 81.1% in the assay on MDA-MB-231 breast; 8.75% (active) in the assay with RXF 393 renal; 77.4% with SF-268 CNS. The growth in the assay with SF-295 CNS was 63.6%; in the assay with SF-539 CNS, 66.8%; in the assay on UACC-257 melanoma, 82.4%; in the assay on M14 melanoma it was 75.6%; with HCT-15 colon, 72.8%; in the assay with HT29 colon, 72.1%. Besides, the growth in the assay on SNB-19 CNS was 82.5%; with U251 CNS it was 70.3%; in the assay on PC-3 prostate, 55.9%; in the assay with SK-MEL-5 melanoma it was 72.3%; in the assay on UACC-62 melanoma it was 67.1%; in the assay with LOX IMVI melanoma it was 76%. The growth with SK-MEL-28 melanoma is 89.4%.

Take `COc1c(F)ccc(C(=O)Nc2ccc3nc(NC(=O)C4CCCN(S(=O)(=O)c5cccc(Br)c5)C4)sc3c2)c1F` (configuration not stated): the growth in the assay on DU-145 prostate was 91.4%; in the assay on K-562 leukemia, 60.2%; with MALME-3M melanoma, 99.4%; in the assay on MDA-MB-231 breast it was 90.7%; in the assay with RXF 393 renal, -3.33% (active); in the assay on SF-268 CNS, 69.7%. Besides, the growth is 84.5% with SF-295 CNS; 74.5% in the assay on SF-539 CNS; 92.4% in the assay with UACC-257 melanoma; 87.2% in the assay on M14 melanoma; 80.8% in the assay with HCT-15 colon; 85.7% in the assay on HT29 colon. For the same compound, the growth in the assay on SNB-19 CNS was 82.7%; with U251 CNS, 75%; with PC-3 prostate it was 57.8%; in the assay with SK-MEL-5 melanoma, 89.4%; with UACC-62 melanoma, 80.8%; in the assay on LOX IMVI melanoma, 85%. Besides, the growth with SK-MEL-28 melanoma is 97.8%.

For the compound `O=C(N1c2ccccc2Sc2ccccc21)n1ccc2cccnc21`, the growth is 86.6% in the assay with DU-145 prostate; 19.5% with K-562 leukemia; 75.5% in the assay with MALME-3M melanoma; 69.3% in the assay on MDA-MB-231 breast; 83.7% in the assay on RXF 393 renal; 80.8% in the assay with SF-268 CNS. Further, the growth in the assay with SF-295 CNS is 81%; in the assay with SF-539 CNS, 76.6%; in the assay on UACC-257 melanoma, 61.1%; with M14 melanoma it was 70.1%; in the assay on HCT-15 colon it was 40.2%; with HT29 colon, 60.7%. The growth with SNB-19 CNS is 74.3%; in the assay on U251 CNS it was 51.3%; in the assay with PC-3 prostate, 39.8%; with SK-MEL-5 melanoma it was 45.9%; with UACC-62 melanoma it was 47.5%; in the assay on LOX IMVI melanoma, 44.8%. For the same compound, the growth in the assay with SK-MEL-28 melanoma is 76.9%.

Turning to `Cn1cc(NC(=O)c2cc(NC(=O)c3ccc(C#Cc4ccccc4)cc3)cn2C)cc1C(=O)NCCCN1CCOCC1`, the growth is 56.4% in the assay with DU-145 prostate; -41.5% (active) in the assay with K-562 leukemia; -84.8% (active) in the assay on MALME-3M melanoma; 4.99% (active) with MDA-MB-231 breast; -4.28% (active) in the assay on RXF 393 renal; 63.2% in the assay with SF-268 CNS. The growth in the assay with SF-295 CNS was -81.9% (active); in the assay with SF-539 CNS it was -85.5% (active); in the assay on UACC-257 melanoma, -28.8% (active); in the assay with M14 melanoma, -86.4% (active); in the assay with HCT-15 colon it was -59.4% (active); with HT29 colon, -71.2% (active). The growth with SNB-19 CNS is 73.3%; in the assay on U251 CNS, -70.1% (active); with PC-3 prostate, 29.8%; in the assay on SK-MEL-5 melanoma it was -92% (active); with UACC-62 melanoma, -90.9% (active); with LOX IMVI melanoma it was -100% (active). For the same compound, in the assay with SK-MEL-28 melanoma, the growth is -91.8% (active).

Consider `COc1ccc(-c2ccnc(SCc3cc4ccccc4[nH]c3=O)n2)cc1OC`, for which the growth was 36.4% in the assay on DU-145 prostate; 62.9% in the assay with K-562 leukemia; 8.86% (active) in the assay on MALME-3M melanoma; -51.8% (active) with MDA-MB-231 breast; -30.4% (active) in the assay with RXF 393 renal; 23% with SF-268 CNS. Moreover, the growth is -78.3% (active) in the assay with SF-295 CNS; -84.7% (active) in the assay with SF-539 CNS; 29.5% in the assay on UACC-257 melanoma; 45.4% in the assay with M14 melanoma; 39.5% in the assay on HCT-15 colon; -80.8% (active) in the assay on HT29 colon. The growth is -7.41% (active) with SNB-19 CNS; -13.5% (active) in the assay with U251 CNS; -21.9% (active) in the assay on PC-3 prostate; 1.35% (active) in the assay with SK-MEL-5 melanoma; 1.83% (active) with UACC-62 melanoma; 18.8% in the assay on LOX IMVI melanoma. In addition, the growth in the assay on SK-MEL-28 melanoma was 9.54% (active).

These data come from PubChem BioAssay (NCI).
